Test results reported in PubChem BioAssay (NCATS).
Inconclusive results are not listed. A call without a number means that no potency is given here. Values without a mark were called inactive. Activity calls are given as the source filed them. Calls come from the whole dose curve; as a rule, active = well fitted curve in the direction sought with a large enough effect; inconclusive = small, poorly fitted or top-dose-only effect, or another doubt; inactive = no such curve, though single readings can be large; an effect the other way counts as inactive or inconclusive.

Tests used:
Tov-21-G = test: Primary qHTS to identify gynecologic anti-cancer compounds using libraries of approved drugs and bioactive compounds (AID 1345084); conditions: Gynecologic cancer cell panel viability, ATPlite luminescence, 48 h; series mostly up to 57.5 µM; note: nearly all actives have a fitted effect of over 55% in size
Method in brief: (§1)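 Five-point cytotoxicity, 48 h drug exposure at 37 C, 5% CO2, on cells seeded 16 h beforehand. ATP content read by ATPlite luminescence.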

Tov112D = test: as above; conditions: Gynecologic cancer cell panel viability, ATPlite luminescence, 48 h; series mostly up to 57.5 µM
Method in brief: as §1

[1] = qHTS assay to identify inhibitors of the type 1 interferon - major histocompatibility complex class I in skeletal muscle: Counter screen cell viability and HiBit confirmation (AID 1347412); conditions: iHSKM muscle cells + IFN-b, HiBiT or CellTiter-Glo, 24 h; HiBiT; note: nearly all actives have a fitted effect of over 60% in size
Method in brief: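 Human myoblast knock-in line, 4.0 ng/ml IFN-beta stimulation, 24 h compound treatment. Endpoints: HiBiT lytic luminescence (HLA-B level) and CellTiter Glo (ATP). Dosing 12 concentrations, 3-fold steps, 46 uM highest final.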
Potency is the fitted concentration of half-maximal effect.

Row | SMILES | Potency (Tov-21-G) | Potency (Tov112D) | Potency [1]
1 | O=C(Nc1ccc(Cl)cc1)C1CCCN(C(=O)c2cccc(-c3ccco3)c2)C1 (centres undefined) | inactive | inactive | 
2 | CCCCCCCCC(=O)N[C@H](CN1CCCC1)[C@H](O)c1ccc2c(c1)OCCO2 | inactive | inactive | 
3 | COc1ccccc1C(=O)Nc1cc2c(cc1N1CCCC1)n(C)c(=O)n2C | inactive | inactive | 
4 | CC(NC(=O)Cc1cc(F)cc(F)c1)C(=O)NC1C(=O)N(C)c2ccccc2-c2ccccc21 (centres undefined) | inactive | inactive | 
5 | COc1cc(/C=C/C(=O)NCCn2c(C(F)(F)F)cc3ccccc32)cc(OC)c1OC | inactive | inactive | 
6 | COc1cc(C[C@H]2C(=O)OC[C@@H]2Cc2ccc(OC)c(OC)c2)ccc1O | inactive | inactive | 
7 | CCCn1cc2c(nc(NC(=O)Nc3ccc(OC)cc3)n3nc(-c4ccco4)nc23)n1 | inactive | inactive | 
8 | COc1cc2ncnc(Nc3cccc(I)c3)c2cc1OC | inactive | inactive | 
9 | C[C@@H](NC(=O)[C@H](O)c1cc(F)cc(F)c1)C(=O)N[C@@H]1C(=O)N(C)c2ccccc2-c2ccccc21 | inactive | inactive | 
10 | C=C1C(=O)O[C@@H]2/C=C(\CO)CC/C=C(/C=O)C[C@@H](O)[C@@H]12 | 14.1 µM (active) | inactive | 
11 | CC(=O)C=C=C1C(C)(C)CC(O)CC1(C)O[C@@H]1O[C@H](CO[C@H]2OC[C@](O)(CO)[C@H]2O)[C@@H](O)[C@H](O)[C@H]1O (some centres undefined) | inactive | inactive | 
12 | Cc1csc2c(N[C@@H](C)CN3CCN(S(=O)(=O)c4ccc(Cl)c(Cl)c4)CC3)ncnc12 | inactive | inactive | 
13 | N#CC(CCCN1CCN(/N=C/c2cccnc2)CC1)(c1ccccc1)c1ccccc1 | inactive | inactive | 
14 | COc1ccc(C2(N(C)C(=O)c3ccc(NC(=O)c4ccco4)cc3)CCOCC2)cc1 | inactive | inactive | 
15 | O=C(NO)c1ccc(CC(=O)N(CCO)c2ccccc2)cc1 | inactive | inactive | 
16 | Cc1nc(C#Cc2ccnc(Cl)c2)c(C)n1-c1ccc(F)cc1 | inactive | inactive | 
17 | COc1cc(/C=C2\CCCN([C@@H](C)c3ccc(F)cc3)C2=O)ccc1-n1cnc(C)c1 | inactive | inactive | 
18 | CC/C=C\CC1C(=O)C=CC1(CCCCC1CCC(=O)O1)OC(C)=O (centres undefined) | inactive | inactive | 
19 | COCCN(C(=O)c1cc(OC)c(OC)c(OC)c1)c1nc(-c2ccccc2)cs1 | inactive | inactive | 

Row | SMILES | Potency (Tov-21-G) | Potency (Tov112D) | Potency [1]
20 | CCOc1nc(NC(=O)Cc2cc(OC)ccc2OC)cc(N)c1C#N | inactive | inactive | 
21 | O=c1cc(OCc2ccc(F)cc2)ccn1-c1ccc(OCCN2CCCC2)cc1 | inactive | inactive | 
22 | COc1ccc2nccc(C(=O)CC[C@@H]3CCN(CC#Cc4cc(F)cc(F)c4F)C[C@@H]3C(=O)O)c2c1 | inactive | inactive | 
23 | O=C(Nc1cccnc1)c1cc(-c2ccnc(F)c2)ccc1OCc1ccccc1 | inactive | inactive | 
24 | C=C1C(=O)O[C@@H]2[C@H]3C(C)=CC(=O)C3=C(C)CC[C@@H]12 | 28.2 µM (active) | inactive | 
25 | O=C(Nc1nc2ccc([N+](=O)[O-])cc2s1)C1CCCCC1 | inactive | inactive | 
26 | COc1cc(F)c(C(C)C)cc1-c1ccc(C(F)(F)F)cc1CN1C(=O)OC(c2cc(C(F)(F)F)cc(C(F)(F)F)c2)C1C (centres undefined) | inactive | inactive | 
27 | O=C(Nc1ccccc1)N1CCN(c2nc(-c3ccccc3)ns2)CC1 | inactive | inactive | 
28 | Nc1ncnc2c1nc(Cl)n2C1OC2COP(=O)(O)OC2C1O (centres undefined) | 8.91 µM (active) | 5.01 µM (active) | 
29 | CN1CCC(c2cn(C)c3ccc(OS(=O)(=O)c4c(F)cccc4F)cc23)CC1 | inactive | inactive | 
30 | Cc1nc2cc(C(=O)NCc3ccccn3)nn2c(C)c1Cc1cccc(Cl)c1 | inactive | inactive | 
31 | CC(C)(C[C@@](O)(Cc1cc2ccncc2[nH]1)C(F)(F)F)c1cc(F)ccc1O | inactive | inactive | 
32 | COc1ccc2cc3c(NC(=O)c4ccco4)nn(C)c3nc2c1 | inactive | inactive | 
33 | O=C(COc1ccc(C(=O)c2ccccc2)cc1)NC1CCN(Cc2ccccc2)CC1 | inactive | inactive | 
34 | COc1cc([C@H]2O[C@H](c3cc(OC)c4c(c3)OCO4)[C@H](C)[C@H]2C)cc(OC)c1OC | inactive | inactive | 
35 | COc1cc(Br)c(S(=O)(=O)Nc2ccc(Cl)c(O[C@@H]3CCN(C)C3)c2)cc1OC |  | inactive | 
36 | COc1cccc(-c2cc(F)ccc2C2Cc3nc(N)nc(C)c3C(=O)N2)n1 (centres undefined) | 0.282 µM (active) |  | 0.0222 µM (active)
37 | COc1cc2ncnc(Nc3ccc(O)c(Br)c3)c2cc1OC |  | inactive | 
38 | CC(C)C[C@@H](C(=O)N[C@@H](Cc1ccc(OCc2ccccc2)cc1)C(=O)NC(C)(C)C)N(C)Cc1ccc(C(C)(C)C)cc1 | inactive | inactive | 
